Several values for one entry are separate records, joined by “and”; a condition that tells them apart may be missing. Identical values can stand only once. Unmarked numbers belong to inactive results. Inconclusive results are not listed. Activity calls are given as the source filed them. Unless noted, the call rests on the fitted dose curve; in most records, active means well fitted curve in the direction sought with a large enough effect; inconclusive means small, poorly fitted or top-dose-only effect, or another doubt; inactive means no such curve, though single readings can be large; an effect the other way counts as inactive or inconclusive.

Our source for the Potency, outcome and caspase-3 activation values is PubChem BioAssay (NCATS).

For experiment [1], the target named is Cytochrome P450 3A4 (Homo sapiens) (UniProt P08684). Kind of experiment: qHTS Assay for Inhibitors and Substrates of Cytochrome P450 3A4 (AID 884). Further: nearly all actives have a fitted effect of over 50% in size. Further: potency means the concentration at half of the fitted maximal effect. Put shortly:
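20 nM human CYP3A4 with 25 uM Luciferin-PPXE (at KM) in 200 mM KPO4, preincubated 10 min with compound; NADPH regeneration started a 60 min RT reaction. Luciferin detected by luminescence, normalized to 57 uM ketoconazole as full inhibition.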
On the technique in general: qHTS replaces the single test concentration by a dilution series.

For experiment [2] the target is unchanged. The experiment is described as follows: qHTS Assay for Activators of Cytochrome P450 3A4 (AID 885). Further: nearly all actives have a fitted effect of over 65% in size. The essentials: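 Steps: enzyme/substrate mix dispensed; compound added, 10 min RT; NADPH regeneration solution added, 60 min RT; luciferin detection buffer stops reaction; 20 min later luminescence measured.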
Experiment [3] has as its target Cytochrome P450 2D6 (Homo sapiens) (UniProt P10635). The experiment is described as follows: qHTS Assay for Inhibitors and Substrates of Cytochrome P450 2D6 (AID 891). Further: potency means the concentration at half of the fitted maximal effect; nearly all actives have a fitted effect of over 60% in size. Put shortly:
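Human CYP2D6 (5 nM) with 30 uM Luciferin-ME EGE (at Km) in 100 mM KPO4, compound preincubated 10 min, then NADPH regeneration system for 60 min at room temperature. Luciferin read by luminescence; normalized to 1.43 uM quinidine.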

Experiment [4] can be described thus: Cellular Toxicity (caspase-3) HepG2 (AID 654).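 Further: cells exposed to compound for 16 hours before reading; 0% = DMSO alone and 100% = caspase signal from 100 µM tamoxifen.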 The essentials:
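HepG2 cells (1500/well) in complete medium were treated with compounds for 16 hr at 37 °C. Caspase-3/7 activity was then read as luminescence from peptide-aminoluciferin cleavage. AC50 came from Hill fits, normalized to DMSO and 100 uM tamoxifen.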

Experiment [5] in a line: Cellular Toxicity (caspase-3) Jurkat (AID 655).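 Further: cells exposed to compound for 16 h at 37 °C before reading.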 Further: potency means the concentration at half of the fitted maximal effect. The essentials:
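5000 Jurkat cells/well; compound 16 hr, 37 °C; Caspase-Glo 3/7 added, 20 min RT; luminescence read. Norm: DMSO = 0%, tamoxifen 100 uM = 100%. AC50, Hill model.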

The nature of experiment [6]: Cellular Toxicity (caspase-3) HUV-EC-C (AID 656).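 Further: 0% = DMSO basal and 100% = 100 µM tamoxifen.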 Put shortly:
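qHTS; HUV-EC-C, 1000 cells/well; 5 hr settle, 16 hr cmpd, 37°C; Caspase-Glo 3/7, 20 min RT; luminescence. Norm: DMSO = 0%, tamoxifen 100 uM = 100%. Hill-fit AC50.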

Experiment [7] can be described thus: Cellular Toxicity (caspase-3) SHSY5Y (AID 657). The essentials: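 qHTS, SH-SY5Y, 1500 cells/well, 5 h pre-incubation 37 °C; compound 16 h 37 °C; Caspase-Glo 3/7 1 h RT; luminescence. Norm.: DMSO = 0, 10 uM staurosporine = 100%. Hill fit → AC50.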
A short description of experiment [8]: Cellular Toxicity (caspase-3) MRC-5 (AID 659). Further: potency means the concentration at half of the fitted maximal effect.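 On caspase-3 activation: 0% = DMSO basal and 100% = 10 µM staurosporine.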 The settings on record: Potency: caspase-3 activation. The essentials: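 MRC-5 human normal lung fibroblasts, 1500 cells/well, treated 16 h at 37 °C in complete medium. Caspase 3/7 measured by Caspase-Glo luminescence after 1 h at room temperature. Normalized to DMSO and 10 uM staurosporine; AC50 from Hill fit.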

Experiment [9] can be described thus: Cellular Toxicity (caspase-3) Mesangial (AID 660). The essentials: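 Human renal glomerular mesangial cells (1000/well) were treated with compounds for 16 h at 37 °C in complete medium, then caspase 3/7 activity was read by Caspase-Glo luminescence. Data were normalized to DMSO and 100 uM tamoxifen; AC50 from Hill fits.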
The nature of experiment [10]: Cellular Toxicity (caspase-3) SK-N-SH (AID 661). Further: potency means the concentration at half of the fitted maximal effect.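 On caspase-3 activation: 0% = DMSO basal and 100% = 10 µM staurosporine.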 To be noted: SK-N-SH caspase-3 activation, qHTS; caspase-3 activation: at 91.7 µM (top of the series), DMSO as zero, staurosporine as full. Put shortly: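 SK-N-SH human neuroblastoma cells (1500/well) were treated with compounds for 16 hr at 37 °C in complete medium; caspase 3/7 activity was read by Caspase-Glo luminescence. AC50 came from Hill fits of data normalized to DMSO and 10 uM staurosporine.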

Experiment [11] is described as follows: Cellular Toxicity (caspase-3) H-4-II-E (AID 663).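 Further: cells exposed to compound for 16 hr before readout; 0% = DMSO basal and 100% = 100 µM tamoxifen.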 The essentials: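 Rat hepatoma H-4-II-E cells (1500/well) plated 5 hr, then exposed to compound titrations for 16 hr at 37 °C. Caspase-Glo 3/7 luminescence read after 20 min at RT; data normalized to DMSO and 100 uM tamoxifen, AC50 from Hill fits.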
Experiment [12] is described as follows: Cellular Toxicity (caspase-3) Hek293 (AID 664).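 Further: cells exposed to compound for 16 h at 37 °C before readout.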 Put shortly:
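HEK293 cells were exposed to compounds in complete medium for 16 hr at 37 °C, then caspase-3/7 activity was read by Caspase-Glo 3/7 luminescence after 20 min at room temperature. Data normalized to DMSO and 100 uM tamoxifen; AC50 from Hill fits.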

Experiment [13] is described as follows: Cellular Toxicity (caspase-3) N2a (AID 665).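 Further: compound exposure lasted 16 h at 37 °C before readout.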 The essentials:
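Mouse N2a neuroblastoma cells (1500/well) were treated with compounds for 16 h at 37 °C, then caspase-3/7 activity was read by Caspase-Glo luminescence after 1 h at room temperature. Data were normalized to DMSO and 10 uM staurosporine; AC50 from Hill fits.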

Experiment [14] is described as follows: Cellular Toxicity (caspase-3) NIH 3T3 (AID 666).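 Further: caspase signal read after 16 h compound exposure; 0% = DMSO basal and 100% = 100 µM tamoxifen stimulation.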 The essentials:
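Mouse NIH 3T3 fibroblasts (1000 cells/well) were treated with compound for 16 hr at 37°C in complete medium; caspase-3/7 activity was read by Caspase-Glo luminescence. Normalized to DMSO and 100 uM tamoxifen; AC50 from Hill fits.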

A short description of experiment [15]: Confirmation and Secondary Assay for Modulators of Hemoglobin Beta Chain Splicing at IVS2 654 locus (AID 910).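 Further: HeLa cells stably carrying EGFP split by mutant beta-globin IVS2-654 intron; % of control where 0% means no effect.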 Put shortly:
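HeLa cells stably expressing EGFP interrupted by β-globin IVS2-654 intron, seeded overnight in Opti-MEM/2% FCS, then treated 2 days at 37 °C. Restored splicing read as total peak GFP intensity per well by laser scanning cytometry (488 nm excitation, 500–520 nm emission); 500 nM antisense PNA as control.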

The target in experiment [16] is Guanine nucleotide-binding protein G(i) subunit alpha-1 (Homo sapiens) (UniProt P63096). The experiment is described as follows: qHTS Assay for Inhibitors of RGS12 GoLoco Motif Activity (Green Fluorophore) (AID 879). Further: potency means the concentration at half of the fitted maximal effect. Put shortly: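 Fluorescence polarization assay: 50 nM Gαi1 with 10 nM FITC-labeled RGS12 GoLoco peptide in 10 mM Tris pH 7.5, 150 mM NaCl, 0.1 mM GDP, 0.05% NP40, 10 min at room temperature with compound.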
Guanine nucleotide-binding protein G(i) subunit alpha-1 (Homo sapiens), sequence (P63096 whole entry, looked up): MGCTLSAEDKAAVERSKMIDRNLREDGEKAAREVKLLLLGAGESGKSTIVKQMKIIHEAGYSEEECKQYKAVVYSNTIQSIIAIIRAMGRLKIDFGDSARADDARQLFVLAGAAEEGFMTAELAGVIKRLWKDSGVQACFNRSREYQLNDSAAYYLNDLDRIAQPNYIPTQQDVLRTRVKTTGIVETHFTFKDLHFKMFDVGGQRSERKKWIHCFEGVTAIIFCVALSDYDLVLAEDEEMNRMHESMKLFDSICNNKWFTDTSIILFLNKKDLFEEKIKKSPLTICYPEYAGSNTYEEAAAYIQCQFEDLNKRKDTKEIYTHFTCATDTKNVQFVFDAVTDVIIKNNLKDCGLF

The nature of experiment [17]: qHTS Assay for Identification of Small Molecule Antagonists for NFkB Signaling Pathway (AID 895; active means well fitted inhibition curve with a large enough effect in the signal ratio, with a control signal flat, not every such curve was filed as active; the % refers to the signal ratio; further: on the % scale 0 is the no-effect control and ±100 the full control effect). The essentials: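 ME-180 NFkB-bla cells (beta-lactamase under NFkB response element), plated overnight, treated with compound then 10 pM TNF alpha (about EC50) for 5 hrs at 37 C. LiveBLAzer FRET read at 460/530 nm emission, 405 nm excitation.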

Cytochrome P450 3A4 (Homo sapiens), sequence (P08684 whole entry, looked up): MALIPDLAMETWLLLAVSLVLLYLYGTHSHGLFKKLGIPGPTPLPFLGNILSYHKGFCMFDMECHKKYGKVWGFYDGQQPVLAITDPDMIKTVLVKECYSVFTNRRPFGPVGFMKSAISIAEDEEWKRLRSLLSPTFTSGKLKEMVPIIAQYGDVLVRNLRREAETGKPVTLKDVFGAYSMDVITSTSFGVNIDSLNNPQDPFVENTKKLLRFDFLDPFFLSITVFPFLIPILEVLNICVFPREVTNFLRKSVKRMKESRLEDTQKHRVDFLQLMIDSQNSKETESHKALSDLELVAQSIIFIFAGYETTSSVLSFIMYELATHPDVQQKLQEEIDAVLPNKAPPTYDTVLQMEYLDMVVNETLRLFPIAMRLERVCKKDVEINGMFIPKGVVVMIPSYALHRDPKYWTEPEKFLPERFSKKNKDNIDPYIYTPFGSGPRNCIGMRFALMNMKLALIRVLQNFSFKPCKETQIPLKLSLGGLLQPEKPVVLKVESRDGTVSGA
Cytochrome P450 2D6 (Homo sapiens), sequence (P10635 whole entry, looked up): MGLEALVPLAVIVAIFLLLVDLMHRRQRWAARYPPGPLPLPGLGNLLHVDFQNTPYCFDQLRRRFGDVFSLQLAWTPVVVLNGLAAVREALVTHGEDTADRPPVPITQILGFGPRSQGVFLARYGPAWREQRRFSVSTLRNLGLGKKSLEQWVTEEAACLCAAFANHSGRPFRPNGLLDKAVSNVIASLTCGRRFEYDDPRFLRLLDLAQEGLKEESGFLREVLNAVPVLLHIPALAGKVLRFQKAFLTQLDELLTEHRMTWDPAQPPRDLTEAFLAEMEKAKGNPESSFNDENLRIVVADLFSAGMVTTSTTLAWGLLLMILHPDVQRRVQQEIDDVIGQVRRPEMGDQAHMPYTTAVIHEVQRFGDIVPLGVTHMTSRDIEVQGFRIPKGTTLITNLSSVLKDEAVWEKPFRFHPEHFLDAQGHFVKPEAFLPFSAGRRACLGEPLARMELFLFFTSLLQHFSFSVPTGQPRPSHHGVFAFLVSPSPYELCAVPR

For `CCC(=O)O[C@@](Cc1ccccc1)(c1ccccc1)[C@@H](C)CN(C)C`, the Potency in experiment [1] was 5.01 µM (active); in [3], 7.94 µM (active). The molecule was called inactive in experiment [2].

Take `C[C@H]1CCC[C@H](O)CCCCCc2cc(O)cc(O)c2C(=O)O1`: the outcome in [4], in [6], in [7], in [9], in experiment [11] and in experiment [12] was inactive. Moreover, the call in experiment [13] and in [2] was inactive. Moreover, the Potency entry in experiment [5], in [8], in experiment [10] and in experiment [14] was “inactive” throughout. Moreover, the Potency in experiment [1] was 3.98 µM (active).

As to `[N-]=[N+]=CC(=O)OCC(N)C(=O)O` (stereo unspecified), the Potency result in [1] is “inactive”. Moreover, the molecule was classed as inactive in experiment [15].

Take `ClC1C(Cl)C(Cl)C(Cl)C(Cl)C1Cl` (stereo unspecified): in experiment [15], the molecule was called inactive.

Regarding `C=CCN=C=S`, the call in experiment [4], in [6], in experiment [7], in experiment [9], in [11] and in experiment [12] was inactive. For the same molecule, the outcome in [13] and in [2] was inactive. Also, the Potency result in experiment [5], in [8], in experiment [10] and in experiment [14] was “inactive” throughout.

In the case of `N[C@@H](Cn1oc(=O)[nH]c1=O)C(=O)O`, in experiment [16], the Potency entry was “inactive”. For the same molecule, the molecule was classed as inactive in experiment [2].

Take `Clc1ccc(Cl)cc1`: the Potency result in experiment [1] is “inactive”. Also, the call in [15] was inactive.

`[Cl-].[Cl-].[Hg+2]`: the outcome in [4], in [6], in [7], in experiment [9], in experiment [11] and in experiment [12] was inactive. For the same molecule, the call in experiment [13] and in experiment [15] was inactive. The Potency entry in [5], in [8], in experiment [10] and in [14] was “inactive” each time.

`CC1OC1P(=O)(O)O` (stereo unspecified): the Potency entry in experiment [1] is “inactive”.

Regarding `OC1CCCCC1N1CCC(c2ccccc2)CC1` (stereo unspecified), the call in experiment [15] was inactive.

For the molecule `Cc1cc(C)cc(C(=O)OC2C[C@H]3CC[C@@H](C2)N3C)c1` (stereo partly specified), the Potency in experiment [3] is 0.251 µM (active).

In the case of `CC(N)Cc1ccc(O)cc1` (stereo unspecified), the Potency entry in experiment [1] was “inactive”. The result in [15] was inactive.

`NC(Cc1ccc(N(CCCl)CCCl)cc1)C(=O)O` (stereo unspecified): the molecule was classed as inactive in experiment [2] and in experiment [15].

`C=CCC1(C(C)CCC)C(=O)N=C(S)NC1=O` (stereo unspecified): the Potency in [1] is 12.6 µM (active). The molecule was called inactive in experiment [2] and in experiment [15].

With `O=C(O)c1cc[c]([Hg][Cl])cc1`, in experiment [16], the Potency is 25.1 µM (active). Moreover, the Potency entry in experiment [17] was “inactive”.

As for `[O]=[Cr](=[O])([OH])[O][Cr](=[O])(=[O])[OH]`, the outcome in experiment [4], in experiment [9], in experiment [11], in experiment [12] and in experiment [13] was inactive. In addition, the Potency in [5] was 31.6 µM (active); in experiment [8] it was 20 µM (active) and 25.1 µM (active); in experiment [10], 20 µM (active). For the same molecule, in experiment [10], the caspase-3 activation was 80.2% (active). The Potency result in [1] was “inactive”.

On to `O=C1C2CC=CCC2C(=O)N1SC(Cl)(Cl)Cl` (stereo unspecified), for which the result in experiment [4], in experiment [6], in experiment [7], in [9], in [11] and in experiment [12] was inactive. Further, the call in experiment [13] and in [2] was inactive. For the same molecule, in experiment [5], the Potency is 1.58 µM (active). Also, the Potency result in experiment [8] and in experiment [14] was “inactive” throughout.

Consider `CC(C)Nc1ccc(Nc2ccccc2)cc1`, for which the molecule was called inactive in experiment [4], in experiment [6], in [7], in experiment [9], in experiment [12] and in experiment [13]. The outcome in experiment [2] was inactive. The Potency entry in experiment [5], in experiment [8], in experiment [10] and in experiment [14] was “inactive” throughout.
